Holding throughout (assay): DAPPL (digital affinity profiling via proximity ligation, sequencing); 10 mM Tris-HCl pH 7.5, 50 mM NaCl, 1 mM DTT, 4% glycerol, room temperature, 30 min; GST-TFs on glutathione beads, 16-mer random dsDNA library, 0.1% formaldehyde crosslink after washing; high values mean tight binding
What all share (conditions): protein: recombinant; tags: N-terminal GST; dsDNA, one strand shown

The target in one assay is T1, FLI1 (Homo sapiens, UniProt Q01543 1-452).
T1 sequence: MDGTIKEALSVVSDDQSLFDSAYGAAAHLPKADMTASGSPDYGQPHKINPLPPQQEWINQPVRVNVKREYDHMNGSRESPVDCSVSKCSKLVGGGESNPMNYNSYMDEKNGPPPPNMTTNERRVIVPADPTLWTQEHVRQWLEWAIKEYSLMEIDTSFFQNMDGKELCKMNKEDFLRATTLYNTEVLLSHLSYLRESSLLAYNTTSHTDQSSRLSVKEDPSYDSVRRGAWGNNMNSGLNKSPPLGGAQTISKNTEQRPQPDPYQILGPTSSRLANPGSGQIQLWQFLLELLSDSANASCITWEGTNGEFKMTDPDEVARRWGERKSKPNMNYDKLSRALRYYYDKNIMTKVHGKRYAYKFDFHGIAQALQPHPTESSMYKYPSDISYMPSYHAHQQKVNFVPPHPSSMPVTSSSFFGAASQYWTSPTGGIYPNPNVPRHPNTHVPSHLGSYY
The gist of the method: (§1)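 After expression in yeast as GST fusions, human transcription factors were bound to glutathione beads, DNA-barcoded and mixed with a tag-only sample. The pools were incubated with 200 nmole of a 16-mer random double-stranded DNA library in Tris/NaCl/DTT/glycerol buffer (30 min, room temperature), washed and crosslinked with 0.1% formaldehyde. Proximity ligation with BsaI/T4 ligase ran for 1 h at 37 °C, before PCR amplification and sequencing on an Illumina NextSeq500. Binding signal is a hexamer's read frequency for a factor divided by its frequency for the tag-only sample.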

The target in the next assay is T2, ELK1 (Homo sapiens, UniProt P19419 1-428).
T2 sequence: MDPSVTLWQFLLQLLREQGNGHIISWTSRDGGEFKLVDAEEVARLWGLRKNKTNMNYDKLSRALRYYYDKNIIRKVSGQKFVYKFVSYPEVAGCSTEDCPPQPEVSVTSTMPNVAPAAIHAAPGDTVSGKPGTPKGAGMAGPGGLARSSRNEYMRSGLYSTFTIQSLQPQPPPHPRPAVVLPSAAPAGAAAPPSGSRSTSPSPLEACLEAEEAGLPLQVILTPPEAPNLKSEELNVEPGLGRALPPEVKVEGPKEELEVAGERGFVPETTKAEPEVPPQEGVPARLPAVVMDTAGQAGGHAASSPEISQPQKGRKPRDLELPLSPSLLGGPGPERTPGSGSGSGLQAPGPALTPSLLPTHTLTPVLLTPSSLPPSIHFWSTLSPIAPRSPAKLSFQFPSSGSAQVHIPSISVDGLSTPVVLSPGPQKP
The method, boiled down: as §1

In the next assay the target is T3, GABPA (Homo sapiens, UniProt Q06546 1-454).
T3 sequence: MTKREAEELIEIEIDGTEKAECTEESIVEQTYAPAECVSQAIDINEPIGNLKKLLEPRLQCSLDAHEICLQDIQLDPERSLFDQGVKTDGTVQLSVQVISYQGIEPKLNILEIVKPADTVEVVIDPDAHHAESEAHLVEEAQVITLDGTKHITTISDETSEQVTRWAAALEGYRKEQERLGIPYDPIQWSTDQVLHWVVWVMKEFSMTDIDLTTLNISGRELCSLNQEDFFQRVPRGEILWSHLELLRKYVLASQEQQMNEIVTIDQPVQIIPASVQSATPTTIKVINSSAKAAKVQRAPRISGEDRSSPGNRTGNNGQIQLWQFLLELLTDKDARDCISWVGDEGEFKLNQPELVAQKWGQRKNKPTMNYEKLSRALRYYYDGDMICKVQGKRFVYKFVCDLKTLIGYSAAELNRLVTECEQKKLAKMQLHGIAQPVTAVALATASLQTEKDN
The method, boiled down:
as §1

Another assay deals with T4, ERG (Homo sapiens, UniProt P11308 1-479).
T4 sequence: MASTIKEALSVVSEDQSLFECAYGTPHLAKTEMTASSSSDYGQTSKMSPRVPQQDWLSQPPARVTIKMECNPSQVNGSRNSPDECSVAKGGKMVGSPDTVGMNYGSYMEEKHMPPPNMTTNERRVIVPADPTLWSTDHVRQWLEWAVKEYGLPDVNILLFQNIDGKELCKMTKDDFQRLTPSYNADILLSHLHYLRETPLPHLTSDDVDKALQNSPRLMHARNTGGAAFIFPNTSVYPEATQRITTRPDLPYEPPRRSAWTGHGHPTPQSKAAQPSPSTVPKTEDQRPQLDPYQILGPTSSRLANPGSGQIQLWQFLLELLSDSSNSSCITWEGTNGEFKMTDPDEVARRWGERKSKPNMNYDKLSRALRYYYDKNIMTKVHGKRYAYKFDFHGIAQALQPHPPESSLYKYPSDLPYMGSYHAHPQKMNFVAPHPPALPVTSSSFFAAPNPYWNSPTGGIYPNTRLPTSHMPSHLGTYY
The method, boiled down: as §1

A further assay concerns the target ELF1 (Homo sapiens, UniProt P32519 1-619). The method, boiled down:
as §1

The target of a further assay is T5, EHF (Homo sapiens, UniProt Q9NZC4 1-300).
T5 sequence: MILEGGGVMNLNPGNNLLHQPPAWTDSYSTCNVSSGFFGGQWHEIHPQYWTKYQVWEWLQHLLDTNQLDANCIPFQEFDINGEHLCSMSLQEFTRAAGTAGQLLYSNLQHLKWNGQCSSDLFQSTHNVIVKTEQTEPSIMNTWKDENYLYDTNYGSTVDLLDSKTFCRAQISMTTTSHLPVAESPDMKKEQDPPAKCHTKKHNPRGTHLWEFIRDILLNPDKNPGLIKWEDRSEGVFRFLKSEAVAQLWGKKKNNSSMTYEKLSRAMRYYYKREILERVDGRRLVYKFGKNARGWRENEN
The method, boiled down:
as §1

The next assay deals with SPI1 (Homo sapiens, UniProt P17947 1-270). The method, boiled down:
as §1

For a further assay, the target named is SPIB (Homo sapiens, UniProt Q01892 1-262). The method, boiled down: as §1
SPIB, sequence (Q01892 whole entry): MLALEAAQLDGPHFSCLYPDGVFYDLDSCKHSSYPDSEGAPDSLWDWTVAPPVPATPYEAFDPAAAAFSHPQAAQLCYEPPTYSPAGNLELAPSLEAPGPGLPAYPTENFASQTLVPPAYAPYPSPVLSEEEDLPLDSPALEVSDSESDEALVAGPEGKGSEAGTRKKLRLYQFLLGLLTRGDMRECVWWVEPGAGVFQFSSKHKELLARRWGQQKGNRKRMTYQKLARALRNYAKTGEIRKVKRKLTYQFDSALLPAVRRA
For another assay, the target named is T6, ELK3 (Homo sapiens, UniProt P41970 1-407).
T6 sequence: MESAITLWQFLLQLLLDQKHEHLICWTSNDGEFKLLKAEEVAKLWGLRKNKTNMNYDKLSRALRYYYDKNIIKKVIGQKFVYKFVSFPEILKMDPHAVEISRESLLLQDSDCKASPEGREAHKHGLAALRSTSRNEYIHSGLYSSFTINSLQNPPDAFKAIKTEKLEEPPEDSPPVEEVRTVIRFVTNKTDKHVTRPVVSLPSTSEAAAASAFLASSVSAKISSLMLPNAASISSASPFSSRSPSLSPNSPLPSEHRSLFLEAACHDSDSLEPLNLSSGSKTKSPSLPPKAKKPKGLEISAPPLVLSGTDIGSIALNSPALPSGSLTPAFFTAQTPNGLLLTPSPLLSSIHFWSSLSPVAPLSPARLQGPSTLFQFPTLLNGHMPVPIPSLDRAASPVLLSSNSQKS
The gist of the method:
as §1

ELF1, sequence (P32519 whole entry): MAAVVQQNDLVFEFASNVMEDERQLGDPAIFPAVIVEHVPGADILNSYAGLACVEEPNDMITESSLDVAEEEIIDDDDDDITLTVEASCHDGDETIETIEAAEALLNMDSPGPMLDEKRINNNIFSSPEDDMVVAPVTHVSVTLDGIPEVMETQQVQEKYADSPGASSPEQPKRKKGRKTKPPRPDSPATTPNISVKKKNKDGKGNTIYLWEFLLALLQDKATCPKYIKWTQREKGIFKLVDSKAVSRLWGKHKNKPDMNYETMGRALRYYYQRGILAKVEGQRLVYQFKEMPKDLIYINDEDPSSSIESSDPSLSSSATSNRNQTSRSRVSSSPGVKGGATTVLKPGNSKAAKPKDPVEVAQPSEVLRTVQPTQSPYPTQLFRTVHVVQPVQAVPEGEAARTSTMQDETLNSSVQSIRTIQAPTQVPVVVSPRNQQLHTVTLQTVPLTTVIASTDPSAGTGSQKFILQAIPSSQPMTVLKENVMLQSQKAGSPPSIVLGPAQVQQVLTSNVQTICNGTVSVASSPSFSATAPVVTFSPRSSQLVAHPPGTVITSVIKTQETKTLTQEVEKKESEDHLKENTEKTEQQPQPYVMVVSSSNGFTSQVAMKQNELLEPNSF

In the case of ATGACC, the binding signal in the assay with FLI1 is 1.54 fold enrichment (6-mer frequency, TF over GST control); with ELK1, 1.58 fold enrichment (6-mer frequency, TF over GST control); with GABPA, 1.78 fold enrichment (6-mer frequency, TF over GST control); in the assay with ERG, 1.52 fold enrichment (6-mer frequency, TF over GST control); with ELF1, 1.6 fold enrichment (6-mer frequency, TF over GST control); with EHF, 1.61 fold enrichment (6-mer frequency, TF over GST control). Also, the binding signal with SPI1 is 1.6 fold enrichment (6-mer frequency, TF over GST control); with SPIB, 1.45 fold enrichment (6-mer frequency, TF over GST control); with ELK3, 1.65 fold enrichment (6-mer frequency, TF over GST control).
With TCCTTT, the binding signal with FLI1 is 1.64 fold enrichment (6-mer frequency, TF over GST control); with ELK1, 1.75 fold enrichment (6-mer frequency, TF over GST control); in the assay with GABPA, 1.72 fold enrichment (6-mer frequency, TF over GST control); in the assay with ERG it was 1.79 fold enrichment (6-mer frequency, TF over GST control); with ELF1, 1.81 fold enrichment (6-mer frequency, TF over GST control); with EHF it was 1.73 fold enrichment (6-mer frequency, TF over GST control). Also, the binding signal was 1.83 fold enrichment (6-mer frequency, TF over GST control) with SPI1; 1.67 fold enrichment (6-mer frequency, TF over GST control) with SPIB; 1.81 fold enrichment (6-mer frequency, TF over GST control) with ELK3.
Take TTTTTG: the binding signal with FLI1 is 1.43 fold enrichment (6-mer frequency, TF over GST control); with ELK1, 1.29 fold enrichment (6-mer frequency, TF over GST control); in the assay with GABPA, 1.38 fold enrichment (6-mer frequency, TF over GST control); with ERG it was 1.33 fold enrichment (6-mer frequency, TF over GST control); with ELF1, 1.4 fold enrichment (6-mer frequency, TF over GST control); with EHF it was 1.27 fold enrichment (6-mer frequency, TF over GST control). Also, the binding signal in the assay with SPI1 is 1.54 fold enrichment (6-mer frequency, TF over GST control); with SPIB, 1.5 fold enrichment (6-mer frequency, TF over GST control); with ELK3, 1.4 fold enrichment (6-mer frequency, TF over GST control).
For the sequence CCCGCT, the binding signal with FLI1 is 1.38 fold enrichment (6-mer frequency, TF over GST control); with ELK1 it was 1.31 fold enrichment (6-mer frequency, TF over GST control); in the assay with GABPA it was 1.34 fold enrichment (6-mer frequency, TF over GST control); with ERG, 1.3 fold enrichment (6-mer frequency, TF over GST control); with ELF1, 1.44 fold enrichment (6-mer frequency, TF over GST control); with EHF it was 1.48 fold enrichment (6-mer frequency, TF over GST control). Besides, the binding signal with SPI1 is 1.37 fold enrichment (6-mer frequency, TF over GST control); with SPIB it was 1.35 fold enrichment (6-mer frequency, TF over GST control); with ELK3, 1.35 fold enrichment (6-mer frequency, TF over GST control).
In the case of AAACAT, the binding signal with FLI1 was 1.53 fold enrichment (6-mer frequency, TF over GST control); in the assay with ELK1, 1.4 fold enrichment (6-mer frequency, TF over GST control); in the assay with GABPA, 1.49 fold enrichment (6-mer frequency, TF over GST control); with ERG, 1.37 fold enrichment (6-mer frequency, TF over GST control); with ELF1, 1.5 fold enrichment (6-mer frequency, TF over GST control); with EHF, 1.43 fold enrichment (6-mer frequency, TF over GST control). Besides, the binding signal with SPI1 was 1.36 fold enrichment (6-mer frequency, TF over GST control); with SPIB it was 1.48 fold enrichment (6-mer frequency, TF over GST control); with ELK3, 1.46 fold enrichment (6-mer frequency, TF over GST control).
Turning to ACAATC, the binding signal with FLI1 is 1.08 fold enrichment (6-mer frequency, TF over GST control); in the assay with ELK1 it was 1.09 fold enrichment (6-mer frequency, TF over GST control); in the assay with GABPA, 1.19 fold enrichment (6-mer frequency, TF over GST control); in the assay with ERG, 1.16 fold enrichment (6-mer frequency, TF over GST control); with ELF1 it was 1.21 fold enrichment (6-mer frequency, TF over GST control); with EHF, 1.13 fold enrichment (6-mer frequency, TF over GST control). Also, the binding signal with SPI1 is 1.12 fold enrichment (6-mer frequency, TF over GST control); with SPIB, 1.09 fold enrichment (6-mer frequency, TF over GST control); with ELK3, 1.13 fold enrichment (6-mer frequency, TF over GST control).
In the case of GCCTAA, the binding signal is 1.22 fold enrichment (6-mer frequency, TF over GST control) in the assay with FLI1; 1.17 fold enrichment (6-mer frequency, TF over GST control) with ELK1; 1.14 fold enrichment (6-mer frequency, TF over GST control) in the assay with GABPA; 1.24 fold enrichment (6-mer frequency, TF over GST control) in the assay with ERG; 1.22 fold enrichment (6-mer frequency, TF over GST control) with ELF1; 1.28 fold enrichment (6-mer frequency, TF over GST control) with EHF. In addition, the binding signal in the assay with SPI1 was 1.11 fold enrichment (6-mer frequency, TF over GST control); with SPIB it was 1.23 fold enrichment (6-mer frequency, TF over GST control); with ELK3, 1.19 fold enrichment (6-mer frequency, TF over GST control).

(Values after publication PMC7862700, “An all-to-all approach to the identification of sequence-specific readers for epigenetic DNA modifications on cytosine”.)
